Assay results: PubChem BioAssay AID1671202 (University of Kansas High Throughput Screening Laboratory, 2021)
Among all 190,000 compounds or so, about 6,900 (3.6%) were called active. For the sample, actives were picked, then their nearest neighbours and some compounds at random. A number with no mark means an inactive call. Cut-off read from the data, not from the text of the source: active = inhibition above about 50%; inactive = the rest.

molecular target: Huntingtin (Homo sapiens) (UniProt P42858); assay: mutant huntingtin-calmodulin interaction inhibitors – biochemical, AlphaScreen, primary screen (AID 1671202); conditions: AlphaScreen His-mHTT/GST-CaM binding, luminescence; at 15 µM, hits give high values;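 note: 0% = both proteins with DMSO and 100% = one protein alone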
Sequence (P42858 whole entry, looked up, stated change not applied): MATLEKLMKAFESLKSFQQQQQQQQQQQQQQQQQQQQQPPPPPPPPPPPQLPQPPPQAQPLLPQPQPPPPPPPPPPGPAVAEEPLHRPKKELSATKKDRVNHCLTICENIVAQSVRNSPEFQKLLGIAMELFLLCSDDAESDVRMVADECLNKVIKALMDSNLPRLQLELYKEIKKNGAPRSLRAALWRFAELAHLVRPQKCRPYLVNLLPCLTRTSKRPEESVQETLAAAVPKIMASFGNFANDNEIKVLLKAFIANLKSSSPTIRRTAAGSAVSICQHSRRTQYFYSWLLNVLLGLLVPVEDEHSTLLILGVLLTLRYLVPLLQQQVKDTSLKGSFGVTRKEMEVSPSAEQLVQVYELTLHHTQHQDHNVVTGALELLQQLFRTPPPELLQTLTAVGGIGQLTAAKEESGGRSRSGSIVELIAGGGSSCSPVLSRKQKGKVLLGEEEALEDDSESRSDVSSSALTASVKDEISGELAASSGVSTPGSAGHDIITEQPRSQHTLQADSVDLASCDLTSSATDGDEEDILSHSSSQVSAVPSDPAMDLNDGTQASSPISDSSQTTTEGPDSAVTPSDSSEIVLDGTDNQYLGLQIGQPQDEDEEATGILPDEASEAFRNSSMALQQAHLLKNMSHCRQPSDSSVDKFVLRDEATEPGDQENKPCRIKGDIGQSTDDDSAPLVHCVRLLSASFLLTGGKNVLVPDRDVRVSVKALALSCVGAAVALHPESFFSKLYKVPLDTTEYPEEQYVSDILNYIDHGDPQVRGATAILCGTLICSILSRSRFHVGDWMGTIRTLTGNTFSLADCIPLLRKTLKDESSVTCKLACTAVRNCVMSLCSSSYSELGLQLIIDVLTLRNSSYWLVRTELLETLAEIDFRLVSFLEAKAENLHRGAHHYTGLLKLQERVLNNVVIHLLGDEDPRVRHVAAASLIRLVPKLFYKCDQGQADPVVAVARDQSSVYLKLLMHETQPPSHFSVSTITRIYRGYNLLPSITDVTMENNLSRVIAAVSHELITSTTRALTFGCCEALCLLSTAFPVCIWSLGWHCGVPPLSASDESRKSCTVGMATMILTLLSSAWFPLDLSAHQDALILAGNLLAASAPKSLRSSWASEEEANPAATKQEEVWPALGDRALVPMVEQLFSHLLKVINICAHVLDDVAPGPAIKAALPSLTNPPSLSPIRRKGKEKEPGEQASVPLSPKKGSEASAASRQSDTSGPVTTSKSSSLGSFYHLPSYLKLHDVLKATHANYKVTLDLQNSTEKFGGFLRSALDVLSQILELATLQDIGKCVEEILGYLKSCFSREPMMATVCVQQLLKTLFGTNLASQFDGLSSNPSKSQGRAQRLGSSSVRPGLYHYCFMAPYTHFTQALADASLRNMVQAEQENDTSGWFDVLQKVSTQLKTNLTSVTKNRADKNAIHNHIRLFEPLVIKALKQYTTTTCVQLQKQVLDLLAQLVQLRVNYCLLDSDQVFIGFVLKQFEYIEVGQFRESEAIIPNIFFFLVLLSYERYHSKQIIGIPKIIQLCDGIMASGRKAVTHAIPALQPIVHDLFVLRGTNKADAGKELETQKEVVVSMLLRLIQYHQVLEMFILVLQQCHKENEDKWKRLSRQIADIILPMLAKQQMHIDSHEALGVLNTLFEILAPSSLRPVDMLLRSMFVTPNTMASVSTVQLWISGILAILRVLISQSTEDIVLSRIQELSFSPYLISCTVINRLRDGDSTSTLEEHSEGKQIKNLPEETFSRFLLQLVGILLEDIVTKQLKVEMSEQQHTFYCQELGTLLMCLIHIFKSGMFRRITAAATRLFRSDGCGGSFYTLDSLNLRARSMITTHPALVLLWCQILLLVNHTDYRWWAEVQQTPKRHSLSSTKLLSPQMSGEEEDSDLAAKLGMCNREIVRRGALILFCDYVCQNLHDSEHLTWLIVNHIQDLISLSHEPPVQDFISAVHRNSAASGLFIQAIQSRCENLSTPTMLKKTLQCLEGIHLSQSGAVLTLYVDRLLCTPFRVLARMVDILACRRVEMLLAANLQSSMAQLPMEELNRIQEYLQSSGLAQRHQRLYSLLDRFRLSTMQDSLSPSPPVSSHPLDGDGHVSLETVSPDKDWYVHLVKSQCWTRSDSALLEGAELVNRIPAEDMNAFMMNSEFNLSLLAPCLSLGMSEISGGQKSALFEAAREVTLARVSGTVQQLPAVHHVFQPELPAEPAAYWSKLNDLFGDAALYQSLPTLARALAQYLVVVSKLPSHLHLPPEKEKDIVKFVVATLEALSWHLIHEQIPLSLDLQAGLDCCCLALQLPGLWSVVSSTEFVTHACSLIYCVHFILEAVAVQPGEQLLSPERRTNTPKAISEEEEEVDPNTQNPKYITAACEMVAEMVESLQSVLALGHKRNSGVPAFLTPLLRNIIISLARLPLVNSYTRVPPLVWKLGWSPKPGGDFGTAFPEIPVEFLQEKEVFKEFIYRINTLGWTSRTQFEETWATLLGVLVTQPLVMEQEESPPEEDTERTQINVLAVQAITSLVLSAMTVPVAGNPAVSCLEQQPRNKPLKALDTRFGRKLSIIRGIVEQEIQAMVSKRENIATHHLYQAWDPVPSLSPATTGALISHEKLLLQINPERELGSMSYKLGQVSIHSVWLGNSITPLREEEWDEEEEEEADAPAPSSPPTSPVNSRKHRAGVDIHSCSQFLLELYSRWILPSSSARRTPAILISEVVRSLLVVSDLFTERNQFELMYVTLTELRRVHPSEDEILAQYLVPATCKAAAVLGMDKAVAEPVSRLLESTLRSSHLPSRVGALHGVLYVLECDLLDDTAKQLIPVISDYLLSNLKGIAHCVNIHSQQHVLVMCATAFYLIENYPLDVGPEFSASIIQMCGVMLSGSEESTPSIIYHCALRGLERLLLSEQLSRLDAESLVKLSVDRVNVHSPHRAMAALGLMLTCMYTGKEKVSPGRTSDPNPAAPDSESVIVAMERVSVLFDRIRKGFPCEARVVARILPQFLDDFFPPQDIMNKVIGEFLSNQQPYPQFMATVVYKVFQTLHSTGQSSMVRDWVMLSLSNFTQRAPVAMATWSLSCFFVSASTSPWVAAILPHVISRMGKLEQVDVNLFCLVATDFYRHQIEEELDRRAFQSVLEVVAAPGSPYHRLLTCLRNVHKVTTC

Q: Which inhibition does the source give for `O=C(c1cn2cc(-c3ccc(F)c(Cl)c3)ccc2n1)N1CCOCC1` here?
A: 16.9%

Q: How did the inhibition turn out when `O=C(C1CCCN(Cc2c[nH]c3ccccc23)C1)N1CCCCCC1` (stereo not given) was run?
A: 11.1%

Q: For `CCC(=O)Nc1cccc(NC(=O)c2ccc(C(C)C)cc2)c1`, which inhibition is on record?
A: 0.3%

Q: With `CCCCC[C@H](C)N1C[C@@H](COCc2ccccc2)Oc2cc(N3CCC[C@@H]3CO)ccc2S1(=O)=O` as the compound, how does the inhibition read?
A: 3.5%

Q: How did the inhibition turn out when `CC(C)(C)c1ccc(C(=O)Nc2nc3ccc(S(C)(=O)=O)cc3s2)cc1` was run?
A: -2%

Q: `CCCCN1C(=O)C(C)(C(=O)Nc2cccc(OC)c2)Oc2cccnc21` (stereo not given) was tested. Which inhibition did it give?
A: 4.7%

Q: `c1ccc(CSc2nnc(-c3ccco3)c(-c3ccco3)n2)cc1` was tested. Which inhibition did it give?
A: 85% (active)

Q: `COc1ccc(Br)cc1C(=O)Nc1cc2cccc([N+](=O)[O-])c2oc1=O` was tested. Which inhibition did it give?
A: -7%

Q: `CCCn1cnnc1C1CCCCN1C(=O)c1ccncc1` (stereo not given) was tested. Which inhibition did it give?
A: -3.5%

Q: Which inhibition does the source give for `CCc1ccc(/C=C2\C(=O)Nc3ccc(F)cc32)cc1` here?
A: 66% (active)

Q: With `O=C(NCc1cccnc1)c1cnn2c1NC(c1cccs1)CC2C(F)(F)F` (stereo not given) as the compound, how does the inhibition read?
A: 4.91%

Q: With `CCc1ccc(CN2CCC(C(=O)N3CCN(Cc4ccccc4)CC3)CC2)cc1` as the compound, how does the inhibition read?
A: 36.4%

Q: How did the inhibition turn out when `CN(C)c1ccc(C(O)(c2ccccc2)c2ccccc2)cc1` was run?
A: 76% (active)

Q: With `C1=C(N2CCOCC2)/C(=C/c2nc3ccccc3[nH]2)CC1` as the compound, how does the inhibition read?
A: 67.1% (active)

Q: For `Cc1ccc(CNC(=O)C2CC(=O)N(C3CCCCCCC3)C2)cc1` (stereo not given), which inhibition is on record?
A: 8.83%

Q: Which inhibition does the source give for `O=C(COc1coc(CN2CCc3ccccc32)cc1=O)NCc1ccco1` here?
A: 19.5%

Q: With `COc1ccc(C(=O)NCCc2ccc(S(N)(=O)=O)cc2)cc1OC` as the compound, how does the inhibition read?
A: 9.3%

Q: For `COc1ccc(N=Cc2cc(Cl)cc(Cl)c2O)cc1OC`, which inhibition is on record?
A: 4%

Q: For `CSc1ccc(Oc2cccc3c2S(=O)(=O)N([C@H](C)c2ccccc2)C[C@@H](COCc2ccccc2)O3)cc1C`, which inhibition is on record?
A: -4.7%

Q: How did the inhibition turn out when `O=C1CCCC2=C1C(c1cccc([N+](=O)[O-])c1)C1C(=O)c3ccccc3C1=N2` (stereo not given) was run?
A: 10%

Q: With `CC(C)(C)C(O)CCNC(=O)c1cccc(F)c1` (stereo not given) as the compound, how does the inhibition read?
A: -16.4%

Q: `CCN1c2ccc(C)cc2C(=O)NC12CCN(C(=O)c1cc(F)cc(F)c1)CC2` was tested. Which inhibition did it give?
A: 3.5%

Q: Which inhibition does the source give for `CCc1ccc(OCC(O)CN2CCN(c3ccccc3F)CC2)cc1` (stereo not given) here?
A: -21.8%

Q: For `COc1ccccc1NC(=O)C(CCS(C)(=O)=O)NC(C)=O` (stereo not given), which inhibition is on record?
A: 0%

Q: Which inhibition does the source give for `COc1ccc(/C=C2\C(=O)Nc3ccc(F)cc32)cc1OC` here?
A: 40%

Q: For `COc1cc(C(=O)N2CCCC2)c([N+](=O)[O-])cc1OC`, which inhibition is on record?
A: -4.1%

Q: `O=C(Nc1ccc2c(c1)CCC2)C1CC(=O)N(CCc2c[nH]c3ccc(F)cc23)C1` (stereo not given) was tested. Which inhibition did it give?
A: 53.7% (active)

Q: Which inhibition does the source give for `CCC(NC(C)=O)c1cccc(Br)c1` (stereo not given) here?
A: -3.8%

Q: For `O=C(C[C@H]1C(=O)N(c2ccc(F)c(F)c2)C[C@@H]1Cc1ccccc1)Nc1ccccc1`, which inhibition is on record?
A: 52.3% (active)

Q: `O=C(CSC1=Nc2ccccc2C2=NC(Cc3ccccc3)C(=O)N12)c1ccc(O)c(O)c1` (stereo not given) was tested. Which inhibition did it give?
A: 57% (active)

Q: Which inhibition does the source give for `Cc1cccc(C(=O)N2CCCC(C(=O)NC3CCCC3)C2)c1` (stereo not given) here?
A: 25.1%

Q: `O[C@@H]1C[C@H](c2ccccc2)N(Cc2cccs2)C[C@H]1n1cc(C2CC2)nn1` was tested. Which inhibition did it give?
A: 19.2%

Q: Which inhibition does the source give for `C=CCOc1ccc(/C=C2\SC(=O)N(c3ccccc3)C2=O)cc1OC` here?
A: 3%

Q: For `COC(=O)Nc1nc(CC(=O)NCc2ccco2)cs1`, which inhibition is on record?
A: -3.8%

Q: How did the inhibition turn out when `COc1cc(N2CN=c3s/c(=C\c4ccc([N+](=O)[O-])cc4)c(=O)n3C2)cc(OC)c1OC` was run?
A: 49%

Q: With `O=C(CSc1ccccn1)c1ccc(Br)cc1` as the compound, how does the inhibition read?
A: -42.4%

Q: With `CCCCN1CCN(C(=O)c2cn3cc(C)ccc3n2)CC1` as the compound, how does the inhibition read?
A: 0.1%

Q: With `COC(=O)Oc1c([N+](=O)[O-])cc2oc(=O)sc2c1[N+](=O)[O-]` as the compound, how does the inhibition read?
A: 53% (active)

Q: With `NC(=O)c1ccc2[nH]c3c(c2c1)CCCC3` as the compound, how does the inhibition read?
A: 12.3%

Q: With `O=C(NCc1cccnc1)c1cc(-c2ccccn2)nc2ccccc12` as the compound, how does the inhibition read?
A: 34%

Q: `CC(C)Cn1cc(C(=O)NC2CCCCCC2)c2c3ccccc3n(C)c2c1=O` was tested. Which inhibition did it give?
A: 1%

Q: Which inhibition does the source give for `COc1ccc(C2=NC3(CCCCC3)N(CC(=O)Nc3ccc4c(c3)OCO4)C2=O)cc1` here?
A: 3.31%

Q: With `N#Cc1ccc(C(=O)N2CCCC(c3ccnc(Nc4cccc(F)c4)n3)C2)cc1` (stereo not given) as the compound, how does the inhibition read?
A: 6.41%

Q: How did the inhibition turn out when `CC1(C)Cc2ccccc2-c2nc(NCCO)n(Cc3ccccc3)c(=O)c21` was run?
A: 15%

Q: With `Cc1ccc(C(=O)N2CCC(CC(=O)NCCN3CCCCCC3)CC2)cc1` as the compound, how does the inhibition read?
A: 13.3%

Q: Which inhibition does the source give for `COc1ccc(NC(=O)C[C@H]2C(=O)N(CCc3ccccc3)C[C@@H]2C)cc1` here?
A: -5.1%

Q: Which inhibition does the source give for `COc1ccccc1CC(=O)N1CCc2c(nc3cc(-c4ccccc4Cl)[nH]n3c2=O)C1` here?
A: 53% (active)

Q: How did the inhibition turn out when `O=C(c1ccc(F)c(F)c1)N1CCN(c2nnc3ccccn23)CC1` was run?
A: -6.3%

Q: With `O=C(NCc1ccc(F)cc1)c1ccc2c(c1)NC(=O)C(N1CCCCC1)S2` (stereo not given) as the compound, how does the inhibition read?
A: -10%

Q: `COCc1noc(C2CCCCN2CC(=O)NCc2cccs2)n1` (stereo not given) was tested. Which inhibition did it give?
A: 0.04%

Q: How did the inhibition turn out when `COc1ccc(CCCN)cc1OC` was run?
A: -2.8%

Q: Which inhibition does the source give for `Cc1ccc(C(=O)Nc2ccc(N(C)C)cc2)cc1C` here?
A: 59.4% (active)

Q: For `CCN(CC)CCCNc1c(CCC#N)c(C)c(C#N)c2nc3ccccc3n12`, which inhibition is on record?
A: 4%

Q: How did the inhibition turn out when `CCc1ccc(OCC(O)CN2CCN(c3ccc(F)cc3)CC2)cc1` (stereo not given) was run?
A: 15.9%

Q: For `COc1cc(C=Nc2oc(C)c(C)c2C#N)ccc1O`, which inhibition is on record?
A: 6%
